# Source: PubChem BioAssay (National Center for Advancing Translational Sciences (NCATS))
# VP16 counter = VP16 counterscreen qHTS for inhibitors of ROR gamma transcriptional activity; Drosophila S2 Gal4-VP16 UAS-luciferase, luminescence, 20 h; Potency, µM (titrated, usually from 53.6 µM), inactives show top-dose activity, negative = inhibition, most hits filed as inhibitors; actives 3.5% (n = 310,000); AID 2546, 2010;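 note: Gal4-VP16 expression switched on by copper sulfate through the metallothionein promoter; potency is the fitted concentration of half-maximal effect; % is set by controls: 0 for no effect and ±100 for the full control effect; nearly all actives have a fitted effect of over 50% in size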
# Giardia killer = Small Molecules that selectively kill Giardia lamblia: qHTS; activity change, % at 7.66 µM, hits read low; actives 0.15% (n = 340,000); Giardia lamblia trophozoite viability; AID 540267, 2011; in the data active = activity change below about -80%; inconclusive = between about -30% and that limit;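 note: parasites exposed to compound for two days anaerobically before the ATP read; % is set by controls: 0 for no effect and ±100 for the full control effect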
#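 Giardia trophozoites, 100 cells per well, were exposed to compounds for 48 hrs at 37 deg C under anaerobic conditions; viability was then read as ATP content by bioluminescence after 15-30 min at room temperature.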
# ELG1 DNA repair = qHTS screen for small molecules that inhibit ELG1-dependent DNA repair in human embryonic kidney (HEK293T) cells expressing luciferase-tagged ELG1. HEK293T ELG1-luciferase reporter, luminescence, 16 h; DNA damage induced by 5-fluorouridine. Potency, µM (highest dose often 46.1 µM), without a hit: top-dose activity change, negative = inhibition, most hits filed as inhibitors. actives 2.3% (n = 330,000). AID 504467, 2011; note: potency is the fitted concentration of half-maximal effect; % is set by controls: 0 for no effect and ±100 for the full control effect; nearly all actives have a fitted effect of over 55% in size
#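 Quantitative HTS, concentration-response format. 2,000 cells/well co-treated with 5-fluorouridine and compound, 16 hr in 5% CO2 at 37 °C; ONE-Glo luminescence read after 30 min.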
# RORgamma inh = qHTS for inhibitors of ROR gamma transcriptional activity. Potency, µM (doses to about 53.6 µM), without a hit: top-dose activity change, negative = inhibition, usual class: inhibitors. Nuclear receptor ROR-gamma (Mus musculus), P51450. Drosophila S2 Gal4-RORgamma UAS-luciferase reporter, 20 h. actives 5.4% (n = 310,000); note: potency is the fitted concentration of half-maximal effect; % is set by controls: 0 for no effect and ±100 for the full control effect; nearly all actives have a fitted effect of over 60% in size
# Target sequence (P51450 whole entry, looked up, the tested form may be a part): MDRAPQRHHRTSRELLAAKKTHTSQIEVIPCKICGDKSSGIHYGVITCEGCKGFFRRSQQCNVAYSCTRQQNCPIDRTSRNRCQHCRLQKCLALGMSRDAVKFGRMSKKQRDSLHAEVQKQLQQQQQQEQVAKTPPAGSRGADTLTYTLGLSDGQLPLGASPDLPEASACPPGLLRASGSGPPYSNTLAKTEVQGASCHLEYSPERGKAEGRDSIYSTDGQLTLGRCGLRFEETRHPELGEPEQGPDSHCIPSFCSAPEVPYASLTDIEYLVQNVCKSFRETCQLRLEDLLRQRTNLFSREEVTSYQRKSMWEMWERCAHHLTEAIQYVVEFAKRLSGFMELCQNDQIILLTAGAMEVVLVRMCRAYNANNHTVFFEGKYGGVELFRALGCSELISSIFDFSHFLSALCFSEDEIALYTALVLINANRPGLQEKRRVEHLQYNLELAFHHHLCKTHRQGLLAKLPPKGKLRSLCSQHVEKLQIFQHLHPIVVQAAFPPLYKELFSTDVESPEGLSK
#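 A Gal4/UAS one-hybrid system in insect cells: metallothionein-promoter Gal4–ROR gamma fusion plus Photinus luciferase reporter. Copper sulfate 700 uM final, 20 hr ambient incubation, luminescent detection after 10 min with reagent.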
# BRCA1 expr act = qHTS Assay to Identify Small Molecule Activators of BRCA1 Expression; MCF7-BRCA1-FFLuc reporter, luminescence, 48 h; response scale: scaled: vehicle 0%, 10 µM genistein 100%; Potency, µM (doses to about 46.1 µM), without a hit: at the highest dose activation, hits mostly activators; actives 1.1% (n = 380,000); note: potency is the fitted concentration of half-maximal effect; nearly all actives have a fitted effect of over 80% in size
#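 Cells: MCF7-BRCA1-FFLuc, 2000/well. Exposure: 48 h, 37 °C, 5% CO2. Read: luminescence, 15 min post-substrate. Controls: genistein 10 microM (maximal activation), DMSO (neutral).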
# p53 reactivator = qHTS assay for re-activators of p53 using a Luc reporter; H1299 p53-A138V BP100-luciferase reporter, luminescence, 24 h; Potency, µM (doses to about 92.2 µM), without a hit: top-dose activity change, positive = activation, usual class: activators; actives 0.063% (n = 320,000); AID 504706, 2011; note: potency is the fitted concentration of half-maximal effect; % of control where 0% means no effect; nearly all actives have a fitted effect of over 45% in size
#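 p53-null H1299 cells stably carrying temperature-sensitive p53-A138V and a BP100-luciferase reporter were pinned with compounds (4-point, 1:5 series) and held 24 hrs at 37 deg C. Luminescence was read 10 min after detection reagent.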
# * hit, by the source's call; ? = inconclusive; · = no result shown; ! = not active in a repeat; [ ] = another dose, or the depositor's remark. Most compounds without a hit are left out; they make up all but 7.6% or so of the library. Unless noted, calls come from the whole dose curve; as a rule, active = well fitted curve in the direction sought with a large enough effect; inconclusive = small, poorly fitted or top-dose-only effect, or another doubt; inactive = no such curve, though single readings can be large; an effect the other way counts as inactive or inconclusive.
SMILES,VP16 counter,Giardia killer,ELG1 DNA repair,RORgamma inh,BRCA1 expr act,p53 reactivator
C/C(=C\c1ccccc1)C(=O)Nc1ccc(Cl)cn1,?,4,?,?,7.9µM*,-24%
CCOc1ccc(S(=O)(=O)N2CCN(C)CC2)cc1NC(=O)c1ccccc1F,?,10,-20%,4µM*,-57%,-12%
Cc1ccc(C(=O)NCC(=O)Nc2ccccc2C)o1,·,·,·,·,16%,·
COc1cc(/C=C/C2=NC(=O)C(C)(C)O2)ccc1O,20%,7,26µM*,-25%,55%,15%
O=C(N/N=C/c1ccccn1)c1ccc(Br)o1,?,18,-8%,13µM*,-14%,1%
COc1cccc(/C=N/Nc2c(Cl)cncc2Cl)c1O,-12%,-1,?,15%,?,13%
COc1ccc(OC)c(NC(=O)CSc2nnc(-c3ccco3)n2-c2ccccc2)c1,14%,-2,10µM*,9%,5%,-23%
CC(C)(C)NC(=O)c1cc(C(C)(C)C)c(O)c(C(C)(C)C)c1,?,6,?,-20%,-1%,-2%
CCOC(=O)/C(=C\c1ccc(OC)c(OC)c1)C(=O)c1cccnc1,-2%,0,?,-18%,-11%,-2%
COc1cccc(NC(=S)N(CCc2c(C)[nH]c3ccc(C)cc23)Cc2cccs2)c1,?,-22,?,-4%,-47%,1%
O=C(c1ccccc1)c1ccc(Cn2cc(CCCO)nn2)cc1,13µM*,14,5%,?,0%,·
CN1CCC(=NNC(=O)CN(c2cccc([N+](=O)[O-])c2)S(=O)(=O)c2ccccc2)CC1,5%,-7,0%,12%,8%,1%
NC(=O)CC(NC(=O)Cc1ccc(Br)cc1)c1ccc(NCCOc2ccccc2)c([N+](=O)[O-])c1 (configuration not stated),-3%,0,-6%,?,-8%,-3%
Cc1c(CCOC(=O)c2ccc(N3CCOCC3)c([N+](=O)[O-])c2)sc[n+]1CC#N,-5%,1,5%,23%,-88%,?
O=C1OC(c2ccccc2)=C/C1=C/N1CCOCC1,1%,15,?,-15%,13µM*,?
Cc1ccc(CSCCNC(=O)CN2C(=O)c3ccccc3S2(=O)=O)cc1,-1%,-2,2%,28%,9%,2%
CC(=O)N1CCN(c2ccccc2NC(=O)c2ccc(-c3cccc([N+](=O)[O-])c3)o2)CC1,11%,30,?,-5%,-13%,-2%
COc1ccc(CN(CC2CCC(C(=O)O)CC2)C(=S)Nc2cc(C)cc(C)c2)cc1 (configuration not stated),-17%,-1,8%,?,9%,4%
CCOc1ncccc1C(=O)Nc1cccc(S(=O)(=O)N2CCCCC2)c1,·,-4,11µM*,·,-35%,-5%
Cc1ccc(N(CC(=O)NC2CCCC2)C(=O)CCC(=O)Nc2ccccn2)cc1,-3%,20,-5%,0%,-29%,-5%
CC(C)Nc1cc(C(F)(F)F)nc(-c2ccccn2)n1,6.3µM*,-6,-4%,1µM*,-2%,-5%
CCOC(=O)/C=C/C(=O)Nc1ccc(S(=O)(=O)Nc2c(C)cc(C)cc2C)cc1,0%,7,?,-35%,-28%,7%
C/C(=N\NC(=O)c1ccn[nH]1)c1cn(C)nc1C,-14%,-11,?,-25%,54%,29%
CC1=CC(=O)C(C(C)C)=C/C1=C(\c1cc(C(C)C)c(OP(=O)(O)O)cc1C)c1ccccc1C(=O)O,-1%,-1,18µM*,1%,-93%,-11%
CCc1c(C)nc2cc(-c3ccc(OC)c(OC)c3)nn2c1N1CCCC1,?,6,13µM*,-45%,-64%,0%
SMILES,VP16 counter,Giardia killer,ELG1 DNA repair,RORgamma inh,BRCA1 expr act,p53 reactivator
COc1cc2c(C#N)c(N3CCCC3)nc(N)c2c(N)n1,-17%,13,12%,-6%,-34%,6%
C/C(=N\Nc1ccc(Cl)c(C(=O)O)c1)c1ccc[nH]1,-10%,3,?,0%,43%,12%
C=CS(=O)(=O)c1ccc(Oc2ccc(S(=O)(=O)C=C)cc2)cc1,2.2µM*,2,2.6µM*,3.2µM*,-100%,-21%
CCN(C(=O)COC(=O)CC(C)c1ccccc1)c1c(N)n(Cc2ccccc2)c(=O)[nH]c1=O (configuration not stated),·,-9,16%,·,-18%,-1%
O=C(/C=C/c1ccccc1)OCC(=O)c1ccc[nH]1,·,-6,?,·,1%,13%
Cc1ccc(C(=O)Cc2nc3ccccc3[nH]2)cc1,?,-2,?,?,52%,16%
Cc1ccccc1OCC(=O)Nc1ccccc1C(=O)NC1CC1,·,7,5.2µM*,·,-3%,14%
CCCCCCCCNC(C)C(O)c1ccc(SC(C)C)cc1 (configuration not stated),?,3,?,11µM*!,-38%,-4%
CC(C)(C)c1ccc(OCC(=O)NNC(=S)NC(=O)c2ccccc2[N+](=O)[O-])c(Br)c1,16µM*,12,5%,11µM*,-62%,0%
CC(=O)Nc1ccc(C=CC=Cc2cccc([N+](=O)[O-])c2)cc1,·,-7,·,·,5µM*,·
Cc1ccc(NCCC(=O)c2cccc([N+](=O)[O-])c2)c(C)c1,?,-4,?,10µM*,3%,?
CCCc1cc(=O)[nH]c(SCCc2ccccc2)n1,-1%,18,14%,-10%,37%,5%
O=C(Nc1ccc([N+](=O)[O-])cc1)Nc1ccon1,-1%,18,3%,13%,-30%,-31%
O=C(Nc1ccc(NC(=S)NC(=O)c2cccs2)cc1)c1ccco1,-22%,11,-5%,11µM*,34%,2%
COCCCNC(=S)N1CCN(c2nc(C)nc3sc4c(c23)CCCC4)CC1,-9%,0,21µM*,?,-20%,4%
CCc1ccc(OCC(=O)NC2CCCCC2)c(Br)c1,4µM*,?,12%,2.8µM*,?,5%
